Calls of active or inactive are those of the source. The calls were made as follows: active = hit-call score of the fitted dose curve at least 0.9, where 1 is the maximum; inactive = score below 0.9.

For orientation: AC50 means the concentration at which the activity in the assay is half-maximal.

Assay [1] is described as follows: BSK_hDFCGF_SRB: Viability Assessment in the BioMAP Diversity Plus: hDFCGF Assay (AID 2283061).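 Also: cells exposed to compound for 24 h before the read.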 As to conditions: primary human foreskin fibroblasts. The method in brief:
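Cells were dosed with test chemical, cultured 24 h, fixed with 10% TCA, then stained with 0.1% SRB and read at 560 nm. The fibroblasts were human foreskin primary cells, and DMSO served as baseline.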

Read-out in assay [2]: TIMP metallopeptidase inhibitor 1 (TIMP1), TIMP1 (gene 7076)
Nature of the assay: BSK_hDFCGF_TIMP1: BioMAP Diversity Plus: hDFCGF Assay for TIMP metallopeptidase inhibitor 1 (TIMP1) Biomarker Activity (AID 2283062). As to conditions: primary human foreskin fibroblasts; actives raise or lower the signal. The method in brief:
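Fibroblasts from human foreskin are treated with test chemical and harvested at 24 h. TIMP-1 is quantified by ELISA, and gain or loss of signal is scored against DMSO.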

Read-out in assay [3]: Monokine induced gamma interferon (MIG), CXCL9 (gene 4283)
Nature of the assay: BSK_hDFCGF_MIG: BioMAP Diversity Plus: hDFCGF Assay for Monokine induced gamma interferon (MIG) Biomarker Activity (AID 2283063). As to conditions: primary human foreskin fibroblasts; actives raise or lower the signal. The method in brief: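 MIG signal, determined by ELISA, reflects 24 h chemical exposure of human skin primary fibroblasts. DMSO serves as negative control and baseline.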

Read-out in assay [4]: Matrix Metallopeptidase 1 (MMP1), MMP1 (gene 4312)
Nature of the assay: BSK_hDFCGF_MMP1: BioMAP Diversity Plus: hDFCGF Assay for Matrix Metallopeptidase 1 (MMP1) Biomarker Activity (AID 2283064). The following applies: primary human foreskin fibroblasts; actives raise or lower the signal. The method in brief: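 ELISA read-out of MMP1 from human foreskin fibroblasts (primary skin cells), 24 h post-dose. Gain or loss of signal was fitted bidirectionally versus DMSO negative control; cytotoxicity was checked by SRB in parallel cultures.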

Read-out in assay [5]: Vascular cell adhesion molecule 1 (VCAM1), VCAM1 (gene 7412)
Briefly: BSK_hDFCGF_VCAM1: BioMAP Diversity Plus: hDFCGF Assay for Vascular cell adhesion molecule 1 (VCAM1) Biomarker Activity (AID 2283065).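 As to AC50: VCAM-1 protein level quantified by ELISA after 24 h chemical exposure.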 The following applies: primary human foreskin fibroblasts; actives raise or lower the signal. The method in brief: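 Cells are dosed, cultured for 24 h, then VCAM-1 is quantified by ELISA; signal increases and decreases are both fitted relative to DMSO.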

Read-out in assay [6]: Plasminogen activator inhibitor-1 (PAI1), SERPINE1 (gene 5054)
Briefly: BSK_hDFCGF_PAI1: BioMAP Diversity Plus: hDFCGF Assay for Plasminogen activator inhibitor-1 (PAI1) Biomarker Activity (AID 2283066). The following applies: primary human foreskin fibroblasts; actives raise or lower the signal. The method in brief:
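Fibroblasts from human foreskin were treated with test chemical. After 24 h, PAI-1 was measured by ELISA. Activity was fitted in both directions relative to DMSO.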

Read-out in assay [7]: Interferon-gamma inducible Protein 10 (IP10), CXCL10 (gene 3627)
Nature of the assay: BSK_KF3CT_IP10: BioMAP Diversity Plus: KF3CT Assay for Interferon-gamma inducible Protein 10 (IP10) Biomarker Activity (AID 2283068). As to conditions: primary human keratinocytes with fibroblasts; actives raise or lower the signal. The method in brief:
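Signal is secreted/surface IP-10 by ELISA in a human primary skin co-culture of keratinocytes and foreskin fibroblasts, taken 24 h post-dosing; DMSO served as negative control.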

Assay [8] is described as follows: BSK_KF3CT_SRB: Viability Assessment in the BioMAP Diversity Plus: KF3CT Assay (AID 2283069).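 Also: total protein by sulforhodamine B staining as a cytotoxicity measure; read 24 h after compound addition; fitted for both signal gain and loss against DMSO baseline.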 The following applies: primary human keratinocytes with fibroblasts. The method in brief:
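SRB read-out at 560 nm (0.1% stain, TCA-fixed cells) gauges overt cytotoxicity in a human skin keratinocyte–fibroblast co-culture 24 h post-dosing. Signal change was fitted bidirectionally relative to DMSO control.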

Read-out in assay [9]: Interleukin-1 alpha (IL1a), IL1A (gene 3552)
Briefly: BSK_KF3CT_IL1a: BioMAP Diversity Plus: KF3CT Assay for Interleukin-1 alpha (IL1a) Biomarker Activity (AID 2283070). As to conditions: primary human keratinocytes with fibroblasts; actives raise or lower the signal. The method in brief:
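Primary skin co-culture (keratinocytes, foreskin fibroblasts), 24 h exposure; ELISA for IL-1a; bidirectional curve fit vs DMSO.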

Read-out in assay [10]: Intercellular Adhesion Molecule 1 (ICAM1), ICAM1 (gene 3383)
Nature of the assay: BSK_KF3CT_ICAM1: BioMAP Diversity Plus: KF3CT Assay for Intercellular Adhesion Molecule 1 (ICAM1) Biomarker Activity (AID 2283067). The following applies: primary human keratinocytes with fibroblasts; actives raise or lower the signal. The method in brief: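 Dose the keratinocyte/fibroblast co-culture, wait 24 h, measure ICAM-1 by ELISA, then fit increases or decreases against DMSO. Cytotoxicity is checked in parallel cultures by SRB total-protein staining.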

On to `O=C(O)CCCCC(=O)O`, for which the outcome in [1], in assay [2], in assay [3], in assay [4], in assay [5] and in assay [6] was inactive. The outcome in [7], in assay [8] and in assay [9] was inactive.
For the compound `NS(=O)(=O)c1cc2c(cc1Cl)NCNS2(=O)=O`, the outcome in assay [1], in assay [2], in assay [3], in assay [4], in [5] and in [6] was inactive. For the same compound, the result in [10], in assay [7], in [8] and in [9] was inactive.
In the case of `CCCCCCCCCCCCCO`, the AC50 in [1] was 13.1 µM (active); in assay [2], 13.1 µM (active); in assay [3], 24.3 µM (active); in assay [4], 15.6 µM (active); in assay [5] it was 9.95 µM (active); in assay [6], 12.9 µM (active). In addition, the AC50 in assay [7] was 36.2 µM (active); in [8] it was 31.9 µM (active); in assay [9], 35.2 µM (active).
On to `O=C(OCCCCCOC(=O)c1ccccc1)c1ccccc1`, for which the result in assay [1], in assay [2], in assay [3], in assay [4], in assay [5] and in assay [6] was inactive. In addition, the outcome in [10], in assay [7], in assay [8] and in assay [9] was inactive.
As to `Nc1ccccc1N`, the outcome in assay [1], in [2], in assay [3], in assay [4], in assay [6] and in assay [10] was inactive. Besides, the outcome in assay [7], in [8] and in assay [9] was inactive. In addition, the AC50 in assay [5] was 6.75 µM (active).
With `COc1ccc2c(c1)c(CC(=O)O)c(C)n2C(=O)c1ccc(Cl)cc1`, the result in assay [1], in assay [2], in [3], in assay [4], in [5] and in assay [6] was inactive. For the same compound, the result in assay [7], in assay [8] and in assay [9] was inactive.
Take `CCOc1ccc2c(c1)C(C)=CC(C)(C)N2`: the result in [1], in [2], in assay [4], in [6], in assay [7] and in assay [8] was inactive. For the same compound, in assay [9], the outcome was inactive. Besides, the AC50 in assay [3] is 16.4 µM (active); in assay [5], 3.97 µM (active).
Consider `CCNc1cccc(C)c1`, for which the result in assay [1], in [2], in assay [3], in assay [4], in assay [5] and in assay [6] was inactive. The outcome in assay [7], in assay [8] and in assay [9] was inactive.
Take `O=[N+]([O-])C(CO)(CO)CO`: the outcome in [1], in assay [2], in assay [3], in assay [4], in [5] and in assay [6] was inactive. Moreover, the outcome in assay [7], in [8] and in [9] was inactive.
For `Cc1oc(-c2ccccc2)nc1CCOc1cccc2c1ccn2CCC(=O)O`, the result in assay [1], in [2], in assay [3], in assay [4], in assay [5] and in [6] was inactive. The result in [7], in assay [8] and in assay [9] was inactive.
Turning to `Oc1ccc2c(c1)OC[C@@H](N1CCC(O)(c3ccc(F)cc3)CC1)[C@H]2O`, the outcome in assay [1], in assay [2], in [3], in assay [4], in assay [5] and in assay [6] was inactive. Also, the outcome in [10], in assay [7], in assay [8] and in [9] was inactive.
With `CCCCCCCCCCCC(=O)OC`, the outcome in assay [1], in [2], in assay [3], in assay [4], in assay [5] and in assay [6] was inactive. Moreover, the outcome in [10], in assay [7], in [8] and in [9] was inactive.
As to `COC(=O)c1ccc(O)cc1`, the result in assay [1], in assay [2], in assay [3], in assay [4], in assay [5] and in assay [6] was inactive. Also, the result in [10], in assay [7], in assay [8] and in assay [9] was inactive.
Regarding `O=c1c(O)c(-c2ccc(O)c(O)c2)oc2cc(O)cc(O)c12`, the AC50 in assay [1] was 12.2 µM (active); in [3], 7.18 µM (active); in assay [7] it was 17.6 µM (active); in [8], 14.2 µM (active); in [9], 7.22 µM (active). The result in assay [2], in assay [4], in [5] and in assay [6] was inactive.
With `Cc1cccc([N+](=O)[O-])c1C`, the outcome in assay [1], in [2], in assay [3], in assay [4], in assay [5] and in [6] was inactive. Besides, the result in assay [10], in assay [7], in assay [8] and in assay [9] was inactive.
As for `Clc1cc(Cl)c(Cl)cc1Cl`, the outcome in assay [1], in [2], in assay [3], in assay [4], in [5] and in [6] was inactive. For the same compound, the outcome in assay [10], in assay [7], in assay [8] and in assay [9] was inactive.
Turning to `CCOC(=O)C(C)(C)Oc1ccc(Cl)cc1`, the outcome in assay [1], in [2], in assay [3], in assay [4], in assay [5] and in [6] was inactive. Also, the result in assay [7], in assay [8] and in assay [9] was inactive.
Take `Cc1ccc(C)c(C)c1`: the outcome in assay [1], in [2], in assay [3], in [4], in [5] and in assay [6] was inactive. Also, the result in [7], in assay [8] and in assay [9] was inactive.
`C=CCOC(=O)c1ccccc1C(=O)OCC=C`: the result in [1], in [2], in assay [3], in assay [4], in assay [5] and in assay [6] was inactive. The result in assay [7], in assay [8] and in [9] was inactive.
Take `C=CCc1ccc(O)c(OC)c1`: the outcome in assay [1], in assay [2], in [3], in assay [4], in [5] and in [6] was inactive. Further, the result in assay [7], in [8] and in assay [9] was inactive.
For `CCCCCCCCCCCCCCCC`, the outcome in assay [1], in assay [2], in assay [3], in [4], in assay [5] and in assay [6] was inactive. The result in [7], in [8] and in assay [9] was inactive.
In the case of `Oc1ccc2ccccc2c1N=Nc1ccccc1`, the outcome in assay [1], in [2], in assay [3], in assay [4], in [5] and in assay [7] was inactive. For the same compound, the result in assay [8] and in assay [9] was inactive. The AC50 in assay [6] was 0.855 µM (active).
